Data on 20 molecules can be found in the supplement of paper PMC9262897, “Low-cost anti-mycobacterial drug discovery using engineered E. coli” (Nature Communications, 2022).

Where a name gives a salt, the structure may show the parent alone. ± gives the standard deviation of the averaged measurements.

One experiment relates to E. coli TESEC Mtb DapB. The experiment can be described thus: growth (OD600 after 10 h); higher = more growth (less inhibition). The note with it: arabinose induction (level): High; compound 0.1 mM; raw OD600 reference: median of DMSO wells […], cell-free background 0.041. How it is done: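 TESEC E. coli strains in which the native enzyme is deleted and replaced by arabinose-inducible Mtb Asd, DapB, CysH or TrpD, each grown in its selective medium. Strains were screened against the Prestwick library at 0.1 mM and 1% DMSO in 384-well format at low and high arabinose induction. Growth is read as OD600 after 10 h in triplicate.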
As for `CC(=O)CC(c1ccccc1)c1c(O)c2ccccc2oc1=O` (stereo not given) [Warfarin], the growth is 0.2 ± 0.011.
Same read-out and setting: the same measure for `CN(C)CC/C=C1\c2ccccc2CSc2ccccc21` [Dosulepin hydrochloride]: 0.168 ± 0.015.
On the same count and under the same terms, the same measure for `Nc1ccc(S(=O)(=O)Nc2cnc3ccccc3n2)cc1` [Sulfaquinoxaline sodium salt]: 0.181 ± 0.012; for `O=C(O)Cc1ccc(-c2ccccc2)cc1` [Felbinac]: 0.194 ± 0.014.
On the same count and under the same terms, the same measure for `CC(=O)O[C@H]1C[C@@H]2CC[C@@H]3[C@H](CC[C@@]4(C)[C@H]3C[C@H]([N+]3(C)CCCCC3)[C@@H]4OC(C)=O)[C@@]2(C)C[C@@H]1N1CCCCC1` [Vecuronium bromide]: 0.172 ± 0.019; for `CS(=O)(=O)c1ccc([C@@H](O)[C@@H](CO)NC(=O)C(Cl)Cl)cc1` [Thiamphenicol]: 0.0792 ± 0.0018.
`CCOC(=O)[C@@](C)(N)Cc1ccc(O)c(O)c1` [Methyldopate hydrochloride] registered a growth of 0.155 ± 0.01.
Molecule `CN1[C@@H]2CC[C@H]1C[C@@H](OC(=O)c1c[nH]c3ccccc13)C2` [Tropisetron HCl] had a growth of 0.219 ± 0.02.
In turn, `CCCCOc1cc(C(=O)NCCN(CC)CC)c2ccccc2n1` [Dibucaine] gave a growth of 0.184 ± 0.016.
The same measure, in the same setting: the same measure for `Cc1ccc(Cl)c(Nc2ccccc2C(=O)O)c1Cl` [Meclofenamic acid sodium salt monohydrate]: 0.118 ± 0.021; for `CCCNC(C)C(=O)Nc1ccccc1C` (stereo not given) [Prilocaine hydrochloride]: 0.1776 ± 0.0016.
Consider `Cc1ncc(C[n+]2csc(CCO)c2C)c(N)n1` [Thiamine hydrochloride], for which the growth stood at 0.227 ± 0.024.
Same read-out and setting: the same measure for `CNC(=O)c1c(I)c(C(=O)NCC(=O)Nc2c(I)c(C(=O)O)c(I)c(C(=O)NCCO)c2I)c(I)c(N(C)C(C)=O)c1I` [Ioxaglic acid]: 0.198 ± 0.013; for `C[n+]1ccccc1/C=N/O` [Pralidoxime chloride]: 0.223 ± 0.011; for `N[C@@H]1CCCCN(c2c(F)cc3c(=O)c(C(=O)O)cn(C4CC4)c3c2Cl)C1` [Besifloxacin hydrochloride]: 0.0491 ± 0.0014.
On to `CN(C/C=C/C#CC(C)(C)C)Cc1cccc2ccccc12` [Terbinafine], for which the growth was found to be 0.182 ± 0.047.
`O=C(Nc1ccc([N+](=O)[O-])cc1Cl)c1cc(Cl)ccc1O` [Niclosamide] came in with a growth of 0.174 ± 0.012.
Consider `CC1(C)S[C@@H]2[C@H](NC(=O)[C@H](NC(=O)N3CCNC3=O)c3ccccc3)C(=O)N2[C@H]1C(=O)O` [Azlocillin sodium salt], for which the growth was 0.177 ± 0.015.
Still for that read-out and setting: in the case of `NC(=O)N1c2ccccc2CC(=O)c2ccccc21` [Oxcarbazepine] it was 0.189 ± 0.0098; in that of `CCCCc1cc2ccccc2c(OCCN(C)C)n1` [Dimethisoquin hydrochloride], 0.167 ± 0.014.

Still in this experiment, the particulars now being: arabinose induction (level): Low; compound 0.1 mM; raw OD600 reference: median of DMSO wells 0.227, cell-free background 0.041.
In turn, `CC(=O)CC(c1ccccc1)c1c(O)c2ccccc2oc1=O` (stereo not given) [Warfarin] came in with a growth of 0.231 ± 0.021.
Molecule `CN(C)CC/C=C1\c2ccccc2CSc2ccccc21` [Dosulepin hydrochloride] had a growth of 0.202 ± 0.0032.
Still for that read-out and setting: the same measure for `Nc1ccc(S(=O)(=O)Nc2cnc3ccccc3n2)cc1` [Sulfaquinoxaline sodium salt]: 0.204 ± 0.022; for `O=C(O)Cc1ccc(-c2ccccc2)cc1` [Felbinac]: 0.206 ± 0.022.
`CC(=O)O[C@H]1C[C@@H]2CC[C@@H]3[C@H](CC[C@@]4(C)[C@H]3C[C@H]([N+]3(C)CCCCC3)[C@@H]4OC(C)=O)[C@@]2(C)C[C@@H]1N1CCCCC1` [Vecuronium bromide] yielded a growth of 0.216 ± 0.022.
Same read-out and setting: in the case of `CS(=O)(=O)c1ccc([C@@H](O)[C@@H](CO)NC(=O)C(Cl)Cl)cc1` [Thiamphenicol] it was 0.0622 ± 0.0072; in that of `CCOC(=O)[C@@](C)(N)Cc1ccc(O)c(O)c1` [Methyldopate hydrochloride], 0.152 ± 0.016; in that of `CN1[C@@H]2CC[C@H]1C[C@@H](OC(=O)c1c[nH]c3ccccc13)C2` [Tropisetron HCl], 0.264 ± 0.05.
For `CCCCOc1cc(C(=O)NCCN(CC)CC)c2ccccc2n1` [Dibucaine], the growth was 0.25 ± 0.025.
Same read-out and setting: the same measure for `Cc1ccc(Cl)c(Nc2ccccc2C(=O)O)c1Cl` [Meclofenamic acid sodium salt monohydrate]: 0.123 ± 0.016; for `CCCNC(C)C(=O)Nc1ccccc1C` (stereo not given) [Prilocaine hydrochloride]: 0.209 ± 0.023; for `Cc1ncc(C[n+]2csc(CCO)c2C)c(N)n1` [Thiamine hydrochloride]: 0.217 ± 0.015.
Molecule `CNC(=O)c1c(I)c(C(=O)NCC(=O)Nc2c(I)c(C(=O)O)c(I)c(C(=O)NCCO)c2I)c(I)c(N(C)C(C)=O)c1I` [Ioxaglic acid] came in with a growth of 0.211 ± 0.013.
Same read-out and setting: the same measure for `C[n+]1ccccc1/C=N/O` [Pralidoxime chloride]: 0.284 ± 0.0069; for `N[C@@H]1CCCCN(c2c(F)cc3c(=O)c(C(=O)O)cn(C4CC4)c3c2Cl)C1` [Besifloxacin hydrochloride]: 0.0491 ± 0.001; for `CN(C/C=C/C#CC(C)(C)C)Cc1cccc2ccccc12` [Terbinafine]: 0.218 ± 0.03.
In turn, `O=C(Nc1ccc([N+](=O)[O-])cc1Cl)c1cc(Cl)ccc1O` [Niclosamide] showed a growth of 0.193 ± 0.043.
Consider `CC1(C)S[C@@H]2[C@H](NC(=O)[C@H](NC(=O)N3CCNC3=O)c3ccccc3)C(=O)N2[C@H]1C(=O)O` [Azlocillin sodium salt], for which the growth came to 0.222 ± 0.031.
Molecule `NC(=O)N1c2ccccc2CC(=O)c2ccccc21` [Oxcarbazepine] showed a growth of 0.201 ± 0.019.
The same measure, in the same setting: the same measure for `CCCCc1cc2ccccc2c(OCCN(C)C)n1` [Dimethisoquin hydrochloride]: 0.184 ± 0.012.
